The values that follow come from PubChem BioAssay (NCATS).

Inconclusive results are not listed. A number with no mark means an inactive call. Activity calls are given as the source filed them. Calls come from the whole dose curve; as a rule, active = well fitted curve in the direction sought with a large enough effect; inconclusive = small, poorly fitted or top-dose-only effect, or another doubt; inactive = no such curve, though single readings can be large; an effect the other way counts as inactive or inconclusive.

Test [1] addresses Aldehyde dehydrogenase, mitochondrial (Homo sapiens) (UniProt P05091). In words: qHTS for Inhibitors of the Aldehyde Dehydrogenase Family (ALDH2) Primary screen (AID 2061308).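 Note: plate controls were vehicle for no effect and reference inhibitor for full effect; nearly all actives have a fitted effect of over 55% in size.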
Test [2] deals with Retinaldehyde dehydrogenase 3 (Homo sapiens) (UniProt P47895). In words: qHTS for Inhibitors of the Aldehyde Dehydrogenase Family (ALDH1A3) Primary screen (AID 2061315).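 Note: plate controls were DMSO vehicle for no effect and reference inhibitor for full effect.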
Test [3] can be described thus: BET inhibitor-based combinations targeting novel dependencies in MECOM-rearranged (r) AML: SET-2 cell line (AID 2202231).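 For viability: plate controls were DMSO treated cells for no effect and wells without cells for full effect.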 Note: nearly all actives have a fitted effect of over 35% in size. Note: potency is the fitted concentration of half-maximal effect. To be noted: SET-2 AML cells viability, CellTiter-Glo luminescence, 48 h; viability: hits give low values, concentration not given here. In outline: (§1)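 A 48 hr incubation preceded viability reading by CellTiter-Glo, with 15 min room-temperature development. Dose series had 11 points; normalization used DMSO and empty wells; AUC was computed and mean-centered per line as Z-AUC.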

Test [4] in a line: BET inhibitor-based combinations targeting novel dependencies in MECOM-rearranged (r) AML: MV-4-11 cell line (AID 2202233). Note: nearly all actives have a fitted effect of over 45% in size. Note: potency is the fitted concentration of half-maximal effect. The gist of the method: (§2)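 Each compound is tested in an 11-point concentration series against 500 seeded cells/well for 48 hr. The luminescent viability signal is normalized to DMSO and blank wells, then reduced to AUC and a cell-line-centred Z-AUC.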
Test [5] in a line: BET inhibitor-based combinations targeting novel dependencies in MECOM-rearranged (r) AML: UCSD-AML1 cell line (AID 2202235). Note: nearly all actives have a fitted effect of over 40% in size. Note: potency is the fitted concentration of half-maximal effect. The gist of the method:
as §2

A short description of test [6]: BET inhibitor-based combinations targeting novel dependencies in MECOM-rearranged (r) AML: AML-191 cell line (AID 2202236; note: nearly all actives have a fitted effect of over 35% in size; note: potency is the fitted concentration of half-maximal effect). In outline: as §1
Test [7] is described as follows: BET inhibitor-based combinations targeting novel dependencies in MECOM-rearranged (r) AML: AML-194 cell line (AID 2202237; note: nearly all actives have a fitted effect of over 40% in size; note: potency is the fitted concentration of half-maximal effect). The gist of the method:
as §1

Test [8] in a line: BET inhibitor-based combinations targeting novel dependencies in MECOM-rearranged (r) AML: HNT-34 cell line (AID 2202234). Note: nearly all actives have a fitted effect of over 35% in size. Note: potency is the fitted concentration of half-maximal effect. The gist of the method: as §2
A short description of test [9]: BET inhibitor-based combinations targeting novel dependencies in MECOM-rearranged (r) AML: OCI-AML3 cell line (AID 2202232). Note: nearly all actives have a fitted effect of over 35% in size. Note: potency is the fitted concentration of half-maximal effect. The following applies: Potency: OCI-AML3 viability. In outline:
as §1

For `CCn1c(N)c(C(=O)NC)c(=O)c2ccc(C#CC(C)(O)COC)nc21` (configuration not stated), the Potency entry in test [1], in test [2], in test [5] and in [7] was “inactive” each time. Moreover, the viability in [3] is 91.1%. For the same compound, the Potency was 5.25 µM (active) in test [4] and 23.5 µM (active) in test [6].
Turning to `COc1cc2nc(-c3ccc(N4CCN(C)CC4)cc3)nc(NCCN3CCOCC3)c2cc1OC`, the Potency result in test [1] and in test [2] was “inactive” throughout. Also, the Potency in test [3] is 5.9 µM (active); in [4], 2.35 µM (active); in test [8], 10.5 µM (active); in [5], 4.68 µM (active); in [7] it was 13.2 µM (active).
As to `C=CC(=O)Nc1ccc2ncnc(Nc3cccc(Br)c3)c2c1`, the Potency entry in [1] and in test [2] was “inactive” in each case. In addition, the Potency in [3] was 26.3 µM (active); in test [9], 11.8 µM (active); in test [8] it was 9.34 µM (active); in [5] it was 8.33 µM (active); in test [6], 8.33 µM (active); in test [7], 11.8 µM (active).
As for `C[C@@H](Nc1ncnc2[nH]c(-c3ccc(O)cc3)cc12)c1ccccc1`, the Potency entry in test [1] and in test [2] was “inactive” in each case. Moreover, the Potency in [3] was 5.25 µM (active); in [4], 14.8 µM (active); in test [8], 14.8 µM (active); in [6] it was 14.8 µM (active).
Turning to `Cn1cc(-c2cnc3ccc4ccc(CS(=O)(=O)NCc5ccccn5)cc4c(=O)c3c2)cn1`, the Potency result in test [1], in test [2], in [9] and in test [5] was “inactive” throughout. Further, the Potency in test [3] was 16.6 µM (active); in test [8] it was 23.5 µM (active); in [6], 23.5 µM (active).
On to `C#Cc1cccc(Nc2ncnc3cc(OCCOC)c(OCCOC)cc23)c1`, for which the Potency result in test [1] and in test [2] was “inactive” each time. Also, the Potency in test [4] was 5.9 µM (active); in test [8], 5.25 µM (active).
With `CCN1CCN(Cc2ccc(NC(=O)c3ccc(C)c(/C=C/c4cnc5[nH]ccc5c4OC)c3)cc2C(F)(F)F)CC1`, the Potency result in [1] and in test [2] was “inactive” in each case. Moreover, the Potency in test [9] was 5.25 µM (active); in [4] it was 0.186 µM (active); in [8], 0.209 µM (active); in test [5], 2.95 µM (active); in [6], 2.95 µM (active); in [7], 2.95 µM (active).
With `COCCNCCCn1c(C(=O)CF)c(-c2ccc(C)cc2)c2c(N)ncnc21`, the Potency result in test [1], in test [2], in [5] and in [7] was “inactive” throughout. Moreover, the viability in [3] was 101%. For the same compound, the Potency in [4] was 3.32 µM (active).
Regarding `COc1cc(Nc2ncc(F)c(Nc3ccc4c(n3)N(COP(=O)(O)O)C(=O)C(C)(C)O4)n2)cc(OC)c1OC`, the Potency entry in test [1], in [2] and in test [9] was “inactive” in each case. Also, the Potency in test [8] is 2.09 µM (active); in test [5], 2.63 µM (active); in [6], 3.72 µM (active).
In the case of `C[C@@H]1CCN(C(=O)CC#N)C[C@@H]1N(C)c1ncnc2[nH]ccc12`, the Potency result in [1] and in test [2] was “inactive” in each case. Moreover, the results for the Potency in [3] and in [5] were 1.48 µM (active) and 0.059 µM (active), respectively.
For the compound `CN(C)Cc1ccc(-c2nc3cccc4c3n2CCNC4=O)cc1`, the Potency entry in [1], in test [2] and in test [9] was “inactive” each time. Besides, the Potency in test [8] is 18.6 µM (active); in test [7], 23.5 µM (active).
For `COc1cc2c(cc1OC(C)C)[C@H](c1ccc(Cl)cc1)N(c1ccc(N(C)CC3CCC(N4CCN(C)C(=O)C4)CC3)cc1)C(=O)C2` (some centres not stated), the Potency result in test [1] and in test [2] was “inactive” throughout. The Potency is 11.8 µM (active) in test [9]; 2.35 µM (active) in test [4]; 3.72 µM (active) in test [8]; 5.9 µM (active) in test [6]; 10.5 µM (active) in test [7].
As to `C[C@@H]1CCNC(=O)c2cc3ccc(C(=O)Nc4nc5ccccc5n4CCCN(C)C)cc3n21`, the Potency entry in test [1] and in [2] was “inactive” throughout. Moreover, the Potency in [9] is 6.61 µM (active); in test [4] it was 0.59 µM (active); in test [8] it was 16.6 µM (active).
Regarding `Cc1[nH]c(/C=C2\C(=O)Nc3ccc(F)cc32)c(C)c1C(=O)NC[C@H](O)CN1CCOCC1`, the Potency entry in [1] and in test [2] was “inactive” throughout. In addition, the Potency in [9] is 5.25 µM (active); in [4], 0.0742 µM (active); in test [8], 3.72 µM (active); in test [5] it was 10.5 µM (active); in [6], 4.17 µM (active); in [7], 10.5 µM (active).
Take `COC(=O)N[C@@H](C)CNc1nccc(-c2cn(C(C)C)nc2-c2cc(Cl)cc(NS(C)(=O)=O)c2F)n1`: the Potency entry in test [1] and in test [2] was “inactive” each time. For the same compound, the Potency is 1.66 µM (active) in test [9]; 2.35 µM (active) in test [4]; 0.833 µM (active) in [8]; 2.63 µM (active) in test [5]; 1.66 µM (active) in test [6]; 2.09 µM (active) in test [7].
Regarding `O=C(Nc1cccnc1)c1cc(-c2ccnc(F)c2)ccc1OCc1ccccc1`, the Potency entry in [1], in [2], in test [5], in [6] and in [7] was “inactive” in each case. Besides, the viability in [3] is 121%. Also, the Potency in test [4] is 3.72 µM (active).
Consider `CCN1CCN(Cc2ccc(NC(=O)Nc3ccc(Oc4cc(NC)ncn4)cc3)cc2C(F)(F)F)CC1`, for which the Potency result in [1] and in [2] was “inactive” throughout. The Potency in [4] is 0.0023 µM (active).
Consider `CCCCNc1ncc2c(-c3ccc(F)cc3)nn(CC3CCC(N)CC3)c2n1` (configuration not stated), for which the Potency result in test [1] and in test [2] was “inactive” throughout. The Potency in test [9] was 9.1 µM (active); in [4] it was 0.129 µM (active); in test [8], 4.56 µM (active); in test [5], 6.45 µM (active); in test [6], 5.74 µM (active); in test [7] it was 5.74 µM (active).
Regarding `Clc1cccc(-c2ccc(-c3nnc(CCCc4ccc5cccnc5n4)o3)cc2)c1`, the Potency result in test [1], in [2], in [4], in [8], in [5] and in test [6] was “inactive” throughout. In [7], the Potency entry was “inactive”. Besides, the viability in [3] is 119%.
